Test results: PubChem BioAssay (NCATS)
Results filed as inconclusive are left out. Active and inactive are the calls of the source. Calls follow the shape of the full dose curve.

Experiments:
[1] = Primary qHTS for inhibitors of SARS-S pseudo-typed particle cell entry (AID 1479145); also: nearly all actives have a fitted effect of over 45% in size
[2] = Primary qHTS for Huh7 cytotoxicity: counterscreen for inhibitors of MERS-S pseudotyped particle cell entry (AID 1479147)
[3] = Primary qHTS for inhibitors of MERS-S pseudo-typed particle cell entry (AID 1479149); also: nearly all actives have a fitted effect of over 60% in size; also: potency is read from the fitted curve at half-maximal effect
[4] = Primary qHTS for Vero E6 cytotoxicity: counterscreen for inhibitors of SARS-S pseudo-typed particle cell entry (AID 1479150)

Measured: Potency

Cc1[nH]c(=O)c(C#N)cc1-c1ccncc1
inactive: all assays above

CC(=O)Oc1cc2c(s1)CCN(C(C(=O)C1CC1)c1ccccc1F)C2 (stereo unspecified)
inactive: all assays above

Nc1cc(-c2ccncc2)c[nH]c1=O
inactive: all assays above

CCOC(=O)[C@H](CCc1ccccc1)N[C@@H](C)C(=O)N1[C@H](C(=O)O)C[C@@H]2CCC[C@@H]21
inactive: all assays above

c1cnc2cc3c(cc2n1)C1CNCC3C1
inactive: all assays above

C[C@@H](c1ncncc1F)C(O)(Cn1cncn1)c1ccc(F)cc1F (stereo partly specified)
inactive: all assays above

NC(=O)OCC(COC(N)=O)c1ccccc1
inactive: all assays above

CN(CCOc1ccc(CC2SC(=O)NC2=O)cc1)c1ccccn1 (stereo unspecified)
inactive: all assays above

Cc1ccc2c(n1)Oc1ccc(C(C)C(=O)OCC(=O)N(C)C)cc1C2 (stereo unspecified)
inactive: all assays above

CNCCc1ccccn1
inactive: all assays above

CC#C[C@]1(O)CC[C@H]2[C@@H]3CCC4=CC(=O)CCC4=C3[C@@H](c3ccc(N(C)C)cc3)C[C@@]21C
inactive: all assays above

O=c1n(CCCN2CCN(c3cccc(Cl)c3)CC2)nc2ccccn12
inactive: all assays above

COC(=O)C(c1ccccc1Cl)N1CCc2sccc2C1 (stereo unspecified)
inactive: all assays above

CNC1(C)C2CCC(C2)C1(C)C (stereo unspecified)
inactive: all assays above

CC(=O)Nc1nnc(S(N)(=O)=O)s1
inactive: all assays above

C[C@@H]1C[C@H]2[C@@H]3CCC4=CC(=O)C=C[C@]4(C)[C@@]3(F)[C@@H](O)C[C@]2(C)[C@@]1(O)C(=O)CO
inactive: all assays above

Clc1ccc(C(c2ccccc2Cl)C(Cl)Cl)cc1 (stereo unspecified)
inactive: all assays above

CCOC(=O)c1ncn2c1CN(C)C(=O)c1cc(F)ccc1-2
inactive: all assays above

CC(=O)OCC(CCn1cnc2cnc(N)nc21)COC(C)=O
inactive: all assays above

CCn1cc(C(=O)O)c(=O)c2ccc(C)nc21
inactive: all assays above

CCOC(=O)[C@H](CCc1ccccc1)N[C@@H](C)C(=O)N1Cc2ccccc2C[C@H]1C(=O)O
inactive: all assays above

O=C(O)CCCc1ccccc1
inactive: all assays above

O=C(O)COCCN1CCN(C(c2ccccc2)c2ccc(Cl)cc2)CC1 (stereo unspecified)
inactive: all assays above

C[C@](N)(Cc1ccc(O)c(O)c1)C(=O)O
inactive: all assays above

CC/C=C(\C(=O)N[C@@H]1C(=O)N2C(C(=O)OCOC(=O)C(C)(C)C)=C(COC(N)=O)CS[C@H]12)c1csc(N)n1
inactive: all assays above

CCCCCOC(=O)Nc1nc(=O)n([C@@H]2O[C@H](C)[C@@H](O)[C@H]2O)cc1F
inactive: all assays above

CCN(CC)CCNC(=O)c1cc(Cl)c(N)cc1OC
inactive: all assays above

CCCc1cc(=O)[nH]c(=S)[nH]1
inactive: all assays above

CN(C)c1cc(NC(=O)CNC(C)(C)C)c(O)c2c1C[C@@H]1C[C@H]3[C@H](N(C)C)C(=O)C(C(N)=O)=C(O)[C@@]3(O)C(=O)C1=C2O
inactive: all assays above

CN/C(=C\[N+](=O)[O-])NCCSCc1ccc(CN(C)C)o1
inactive: all assays above

CCOC(=O)Nc1ccc2c(c1)N(C(=O)CCN1CCOCC1)c1ccccc1S2
inactive: all assays above

OC(Cn1cncn1)(Cn1cncn1)c1ccc(F)cc1F
inactive: all assays above

CC1=C(C(=O)O)N2C(=O)[C@@H](NC(=O)[C@H](N)c3ccc(O)cc3)[C@H]2SC1
inactive: all assays above

CC1=C(C(=O)O)N2C(=O)[C@@H](NC(=O)[C@H](N)c3ccccc3)[C@H]2SC1
inactive: all assays above

O=NN(CCCl)C(=O)NC1CCCCC1
inactive: all assays above

CC(C)(O)c1ccccc1CC[C@@H](SCC1(CC(=O)O)CC1)c1cccc(/C=C/c2ccc3ccc(Cl)cc3n2)c1
inactive: all assays above

O=C(NCCN1CCOCC1)c1ccc(Cl)cc1
inactive: all assays above

Cc1ccc(S(=O)(=O)NC(=O)NN2CCCCCC2)cc1
inactive: all assays above

O=C1NC(=O)C(c2ccccc2)(c2ccccc2)N1
inactive: all assays above

C[n+]1ccccc1/C=N/O
inactive: all assays above

Cn1cc[nH]c1=S
inactive: all assays above

CCN(C)C(=O)Oc1cccc([C@H](C)N(C)C)c1
inactive: all assays above

CCOc1ccc2ccccc2c1C(=O)N[C@@H]1C(=O)N2[C@@H]1SC(C)(C)[C@@H]2C(=O)O
inactive: all assays above

Cc1cccc(Nc2ccncc2S(=O)(=O)NC(=O)NC(C)C)c1
inactive: all assays above

O=C(OC1C[C@H]2CC[C@@H](C1)[N+]21CCCC1)C(O)(c1ccccc1)c1ccccc1 (stereo partly specified)
inactive: all assays above

Cc1ncc([N+](=O)[O-])n1CCO
inactive: all assays above

O=C1Cc2cc(CCN3CCN(c4nsc5ccccc45)CC3)c(Cl)cc2N1
inactive: all assays above

Nc1nnc(-c2cccc(Cl)c2Cl)c(N)n1
inactive: all assays above

CCc1c2c(nc3ccc(OC(=O)N4CCC(N5CCCCC5)CC4)cc13)-c1cc3c(c(=O)n1C2)COC(=O)[C@]3(O)CC
active: [3] 10 µM
inactive: all other assays above

CC[C@@]1(c2ccccc2)NC(=O)N(C)C1=O
inactive: all assays above

O=P(O)(O)C(O)(Cc1cccnc1)P(=O)(O)O
inactive: all assays above

COc1cc2nc(N3CCN(C(=O)C4CCCO4)CC3)nc(N)c2cc1OC (stereo unspecified)
inactive: all assays above

CCCN(CCC)CCc1cccc2c1CC(=O)N2
inactive: all assays above

Nc1nc2c(ncn2COCCO)c(=O)[nH]1
inactive: all assays above

CN(N=O)C(=O)N[C@@H]1[C@@H](O)[C@H](O)[C@@H](CO)O[C@@H]1O
inactive: all assays above

NNCCc1ccccc1
inactive: all assays above

Cc1cccc(C)c1OCC(C)N (stereo unspecified)
inactive: all assays above

NS(=O)(=O)Cc1noc2ccccc12
inactive: all assays above

CO/N=C1\CN(c2nc3c(cc2F)c(=O)c(C(=O)O)cn3C2CC2)CC1CN (stereo unspecified)
inactive: all assays above

CCCc1nc2c(C)cc(-c3nc4ccccc4n3C)cc2n1Cc1ccc(-c2ccccc2C(=O)O)cc1
inactive: all assays above

O=C1OCCN1/N=C/c1ccc([N+](=O)[O-])o1
inactive: all assays above

NCCC(O)(P(=O)(O)O)P(=O)(O)O
inactive: all assays above

O=C(O)P(=O)(O)O
inactive: all assays above

NCCCC(O)(P(=O)(O)O)P(=O)(O)O
inactive: all assays above

CC[C@]1(O)C[C@@H]2CN(CCc3c([nH]c4ccccc34)[C@@](C(=O)OC)(c3cc4c(cc3OC)N(C)[C@H]3[C@@](O)(C(=O)OC)[C@H](OC(C)=O)[C@]5(CC)C=CCN6CC[C@]43[C@@H]65)C2)C1
inactive: all assays above

C[N+]1(C)CCC(OC(=O)C(O)(c2ccccc2)C2CCCC2)C1 (stereo unspecified)
inactive: all assays above

CN1C(=O)CC(C)(c2ccccc2)C1=O (stereo unspecified)
inactive: [1] | [2] | [4]

CCCCC1=NC2(CCCC2)C(=O)N1Cc1ccc(-c2ccccc2-c2nn[nH]n2)cc1
inactive: all assays above
